# Reference: PubChem BioAssay (NCI)
# About 83,000 compounds went through this panel and 20% of them were active in at least one assay; those are over-represented in the sample as a whole.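 Growth was measured after 48 h exposure to one concentration of compound in 96-well plates. Values under 10 count as active.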 A number with no mark means an inactive call. Calls of active or inactive are those of the source.
# Experiments:
# Test in all cases: NCI-60 one-dose screen, 48 h (100 = growth as untreated, 0 = no growth, -100 = all killed)
# Conditions in all cases: 10 µM
# [1] = test system: T-47D breast
# [2] = test system: BT-549 breast
# [3] = test system: MDA-MB-435 melanoma
# [4] = test system: SW-620 colon
# [5] = test system: MCF7 breast
# [6] = test system: HCT-116 colon
# [7] = test system: HCC-2998 colon
# [8] = test system: KM12 colon
SMILES,growth [1],growth [2] [%],growth [3],growth [4],growth [5],growth [6],growth [7],growth [8]
C/C(=N\NC(=S)N1CCCC1)c1ccccn1,18.3%,28.1,19.2%,22.6%,14.2%,22.3%,14.7%,17.4%
FC(F)(F)c1ccc(-c2cnc(Br)nc2NC2CCCCCC2)cc1,19.3%,56.6,20.4%,28.2%,27.1%,20.3%,72.1%,25%
CCc1nn2c(-c3ccccc3)c(-c3cc(OC)c(OC)c(OC)c3)nc2s1,72.5%,111,95.5%,83.5%,60.6%,80.8%,91.6%,94.7%
COc1ccc(-c2nnc(COc3ccc(NC(=O)Nc4ccccc4)cc3F)o2)cc1,62.1%,79.6,92.3%,102%,90.3%,69.8%,103%,68.5%
CCCCC(CC#N)(CCC)CCC,100%,98.5,99.4%,108%,98.4%,106%,96.3%,107%
O=c1cc(CSc2nnc(-c3ccccc3)n2-c2ccc(F)cc2)c2ccc3ccccc3c2o1,76.7%,102,112%,104%,99.5%,86.5%,86.9%,95.8%
Oc1ccccc1-c1nnc(Cn2c(Cc3cccc4ccccc34)nc3ccccc32)o1,89.6%,101,111%,103%,102%,100%,104%,98.8%
Cc1cc(C)c2c(Nc3ncnc4c3sc3nc(C)cc(C)c34)n[nH]c2n1,89.8%,101,98.7%,101%,103%,103%,113%,111%
NC(=O)c1ccc(Br)o1,92.9%,103,112%,113%,95.5%,108%,91.1%,102%
COc1ccc(C2=Cc3ccc(OC(C)=O)cc3OC2)cc1,87.3%,97.5,91.9%,101%,101%,104%,95%,88.9%
CCOC(=O)/C(C#N)=C(/C)C1CC1,103%,107,106%,108%,101%,110%,112%,106%
N#C/C(=C\N1C(=O)/C(=C/c2cccc([N+](=O)[O-])c2)SC1=S)c1nc2ccccc2s1,54.7%,78.3,76.2%,105%,70.9%,81.6%,100%,81.3%
CS(=O)(=O)Nc1ccc([N+](=O)[O-])cc1Oc1ccccc1,84%,109,101%,104%,102%,100%,93%,94.5%
Cn1c([N+](=O)[O-])cnc1C=C1C(=O)c2ccccc2C1=O,65.4%,25,11.8%,29%,37.8%,20.7%,88.2%,68.3%
O=C(COCc1c(-c2ccccc2)no[n+]1[O-])Nc1nc(-c2ccc(Cl)cc2)cs1,103%,102,111%,101%,96.3%,104%,104%,101%
Fc1ccc(Nc2ccnc(N3CCN(c4ccnc5cc(Cl)ccc45)CC3)n2)cc1,-0.414% (active),75.1,48.6%,63.2%,19.2%,15.4%,62.6%,42.1%
C[N+]1=C(/C=C/c2ccc(I)cc2)C(C)(C)c2ccccc21,89.3%,93,75.7%,51.5%,87.7%,87.2%,103%,88.9%

SMILES,growth [1],growth [2] [%],growth [3],growth [4],growth [5],growth [6],growth [7],growth [8]
O=C(OCC1OC(n2cc(C(F)(F)F)c(=O)[nH]c2=O)CC1OC(=O)c1ccc([N+](=O)[O-])cc1)c1ccc([N+](=O)[O-])cc1 (stereo not given),74.4%,60.1,50.6%,65.6%,33.6%,72.7%,51.5%,72.2%
COc1ccc(C(=O)n2nc(CC(=O)NCc3ccccc3)nc2N)cc1,105%,102,109%,105%,99.1%,99.5%,104%,116%
COc1ccc(-c2ccccc2)cc1C(=O)c1ccc(-c2ccccc2)cc1,85.7%,76.8,-7.15% (active),52.3%,50.6%,60.8%,74.6%,48.5%
c1ccc(CC(NCCNC(Cc2ccccc2)c2ccccc2)c2ccccc2)cc1 (stereo not given),13.9%,56.6,38%,5.83% (active),-7.95% (active),-25.3% (active),3.25% (active),16.3%
O=C(NC1CCN(Cc2ccccc2)CC1)c1cc(-c2ccncc2)nc2ccc(Cl)cc12,29.8%,35.4,28%,23.5%,17.7%,9.97% (active),44.4%,26.1%
CC(=O)OC1Oc2ccccc2-c2oc(=O)c(-c3cc(=O)oc4cc(O)ccc34)cc21 (stereo not given),-17.5% (active),61.4,86.8%,92.2%,85.5%,87.3%,–,89.2%
COc1cc(/C=C/C(=O)c2cc(-c3ccc(F)cc3)ccc2O)cc(OC)c1OC,42.1%,88,70.7%,80.9%,68.6%,60%,93.1%,86%
Cc1ccc(-n2nnc3c(sc4ccccc43)c2=O)cc1,64.2%,81.4,59%,58.6%,81.2%,3.11% (active),70.8%,25.3%
COc1ccc(OC)c([N+](=O)[O-])c1C=O,56.5%,117,101%,65.1%,38.2%,50.7%,110%,95.8%
Cc1nc(Nc2nc3ccccc3o2)nc(-c2cccc([N+](=O)[O-])c2)c1C(=O)Nc1ccc(F)c(Cl)c1,5.31% (active),19.4,8.91% (active),9.75% (active),3.7% (active),6.76% (active),-25.6% (active),-14.6% (active)
CC1(C)CC(OCCCC[P+](c2ccccc2)(c2ccccc2)c2ccccc2)CC(C)(C)N1O,-2.14% (active),17.3,-57.9% (active),2.74% (active),-1.61% (active),12.4%,–,-51.6% (active)
COc1cc(C2C(C#N)=C(c3c[nH]c4ccccc34)Nc3nc(N)[nH]c(=O)c32)cc(OC)c1OC (stereo not given),36.2%,51.6,38.1%,86.9%,42.2%,74%,93.1%,94.1%
O=C(COc1ccc(Cl)cc1Cl)Oc1coc(CSc2nc3ccccc3s2)cc1=O,101%,108,114%,20.7%,102%,105%,–,110%
Cc1noc(C)c1-c1ccc2nc(NC(=O)[C@H]3CCN(C#N)C3)cn2c1,54.8%,76.3,81.7%,83.6%,71.1%,82.1%,90.4%,91.3%
FC(F)(F)c1ccc(-c2cnc(Cl)nc2NCc2cc(C(F)(F)F)cc(C(F)(F)F)c2)cc1,10.5%,26.2,14.3%,17.5%,4.38% (active),4.49% (active),–,13.1%
c1ccc(C2CCCCC2)c(OCCCCCN2CCNCC2)c1,28%,72.4,47.2%,11.3%,-34.4% (active),-7.58% (active),-68.8% (active),35.6%
